Assay results published in PubChem BioAssay (NCATS).
Records with an inconclusive call do not appear. The source made the active and inactive calls. The call rests on the fitted dose curve; in most records, active means well fitted inhibition curve with a large enough effect; inconclusive means small, poorly fitted or top-dose-only effect; inactive means flat fitted curve, though single readings scatter.

Target: Calcium and integrin-binding protein 1 (Homo sapiens) (UniProt Q99828)
Test: Primary qHTS for Identification of Calcium Integrin Binding Protein 1 (CIB1) Competitor (AID 1508620);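 further: GST tagged CIB1 binding a fluorescein labelled alphaIIb integrin peptide tracer; top concentration of the series differs between compounds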
Conditions: CIB1-GST / FITC-alphaIIb peptide fluorescence polarization; series mostly up to 57.7 µM; activity change, negative = inhibition: at the top concentration
Excerpt: Assay Provider: Ulhas P. Naik, PhD Sidney Kimmel Medical College Thomas Jefferson University, Philadelphia, PA Primary function of platelets is to maintain hemostasis. At the site of vascular injury, platelets adhere to adhesive proteins such as collagen and von Willebrand factor. Adherent platelets are activated and generate soluble platelet agonists such as thrombin, ADP and thromboxane A2. Following exposure of circulating platelets to these agonists, results in platelet shape change, granule secretion and activation of platelet integrin alphaIIb-beta3. Ligand binding to activated integrin alphaIIb-beta3 triggers outside-in signaling, leading to platelet aggregation, stabilization of platelet plug, and clot retraction. Upon atherosclerotic plaque rupture also causes platelet plug formation, which underlies a number of cardiovascular diseases such as myocardial infraction and stroke. A number of anti-platelet drugs such as aspirin, clopidogrel, prasugrel, vorapaxar, and eptifibatide are currently available to prevent the thrombotic complications. However, these anti-platelet agents have several limitations including inherent variability in individual responses, developing resistance, and serious bleeding side effects. For these reasons they are not suitable for long-term protection. Based on the experiences with current anti-platelet drugs, it appears that the most useful therapeutic approach is to intersect the secondary responses such as integrin outside-in signaling or recruitment of platelets by TxA2 and secreted ADP. Compounds, which can largely preserve the primary hemostatic function of platelets but inhibit secondary response will be most desired therapeutic agents for treatment of cardiovascular disease. CIB1 is a calcium integrin binding protein, which specifically interact with the alphaIIb subunit of integrin alphaIIb-beta3. Binding of CIB1 to alphaIIb regulates the outside-in signaling in platelets, which is needed for thrombus stabilization and thrombus growth. […] Therefore, we propose that discovery of a small molecule that can prevent the association of CIB1 and alphaIIb-beta3 will be a potential anti-platelet agent that can block the thrombus formation without undue effect on hemostasis. Reference: [1] Naik MU, Nigam A, Manrai P, et al. CIB1 deficiency results in impaired thrombosis: the potential role of CIB1 in outside-in signaling through integrin alpha IIb beta 3. J Thromb Haemost.
PROTOCOL TABLES SEQUENCE No. (1, 2, 3, etc.); […] (e.g., Cells, Incubation, Reagent, etc.); VALUE and DESCRIPTION. 1; Reagent; 3 uL; Protein or buffer (4/3x) 2; Compound; 46 nL; Control inhibitor / compound library 3; Time; 15 min; Room temperature incubation 4; Reagent; 1 uL; Fluorescent labeled peptide (4x) 5; Time; 1000 rpm; Centrifuge 6; Time; 15 min; Room temperature incubation 7; Detection; Ex 480/ Em 540; ViewLux Fluorescence Read NOTES (numbers refer to sequence above) 1; Protein Mixture: C1B1-GST (final concentrations of 1 uM). […] 3; Room temperature incubation. 4; Fluorescent Labeled Peptide: FITC-aIIb (final concentration of 100 nM). Sequence of alphaIIb peptide: Acetyl-[…]-FITC (purity is 95.83%). 5; Centrifuge 1000 rpm (164 g) for 15 seconds. 6; Room temperature incubation. 7; ViewLux Fluorescent Polization Read: excitation = 480(20) / emission = 540(25) S and P; FITC Dichroic mirror.
On the % scale 0 is the no-effect control and ±100 the full control effect.

Calcium and integrin-binding protein 1 (Homo sapiens), sequence (Q99828 whole entry, looked up): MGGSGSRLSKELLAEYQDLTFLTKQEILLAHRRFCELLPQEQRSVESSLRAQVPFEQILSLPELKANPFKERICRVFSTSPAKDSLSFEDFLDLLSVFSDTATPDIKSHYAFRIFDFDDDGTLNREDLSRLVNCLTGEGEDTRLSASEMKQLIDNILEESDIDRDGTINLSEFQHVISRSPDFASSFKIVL

SMILES	activity change, negative = inhibition	outcome
CO[C@@H]1[C@H](N(C)C(=O)c2ccccc2)C[C@H]2O[C@]1(C)n1c3ccccc3c3c4c(c5c6ccccc6n2c5c31)C(=O)NC4	6.27% (inactive)	
Fc1ccc(Cl)cc1-c1nc(Nc2ccncc2)c2nccnc2n1	-8.4% (inactive)	
O=c1[nH]c(-c2ccc(C(F)(F)F)cc2)nc2c1CSCC2		inactive
NC(=O)c1ccc(-c2nc(-c3ccc4c(c3)OCO4)c(-c3ccccn3)[nH]2)cc1	-11.9% (inactive)	
O=C(c1cc(Cc2n[nH]c(=O)c3ccccc23)ccc1F)N1CCN(C(=O)C2CC2)CC1		inactive
S=C(NCc1ccc2c(c1)OCO2)N1CCN(c2ncnc3c2oc2ccccc23)CC1		inactive
Cc1oncc1C(=O)Nc1ccc(C(F)(F)F)cc1		inactive
Nc1nccc(-c2ccc3noc(-c4ccc(Cl)cc4)c3c2)n1	1.69% (inactive)	
COc1cc(Nc2ncc3c(n2)-c2ccc(Cl)cc2C(c2c(F)cccc2OC)=NC3)ccc1C(=O)O		inactive
O=C1CCc2cc(OCCCCc3nnnn3C3CCCCC3)ccc2N1		inactive
OC[C@H](Cc1ccccc1)Nc1nc(Oc2ccc3c(c2)CCC3)nc2c1ncn2Cc1ccc(-c2ccccc2)cc1	0.172% (inactive)	
CC(C=CC1=C(C)CCCC1(C)C)=CC=CC(C)=CC(=O)O		inactive
CCOC(=O)N[C@@H]1CC[C@@H]2[C@@H](C1)C[C@H]1C(=O)O[C@H](C)[C@H]1[C@@H]2C=Cc1ccc(-c2cccc(F)c2)cn1	1.99% (inactive)	
COc1cc2nccc(Oc3ccc(NC(=O)NC4CC4)c(Cl)c3)c2cc1C(N)=O		inactive
Cc1cc(SCc2sc(-c3ccc(C(F)(F)F)cc3)nc2C)ccc1OCC(=O)O		inactive
O=S(=O)(N=Cc1c(O)ccc2ccccc12)c1cccs1	-3.62% (inactive)	
Cc1cnc(Nc2ccc(OCCN3CCCC3)cc2)nc1Nc1cccc(S(=O)(=O)NC(C)(C)C)c1		inactive
O=c1ncn2nc(Sc3ccc(F)cc3F)ccc2c1-c1c(Cl)cccc1Cl	-4.72% (inactive)	
CCOc1ccc(Cc2cc([C@@H]3O[C@H](CO)[C@@H](O)[C@H](O)[C@@H]3O)ccc2Cl)cc1	0.0626% (inactive)	
Cc1cc(C=c2sc3nc4ccccc4n3c2=O)c(C)n1-c1ccccc1	-1.61% (inactive)	

SMILES	activity change, negative = inhibition	outcome
CCOC(=O)N1CCC(=C2c3ccc(Cl)cc3CCc3cccnc32)CC1		inactive
COCCNCCCn1c(C(=O)CF)c(-c2ccc(C)cc2)c2c(N)ncnc21		inactive
NCCCC(N)(C(=O)O)C(F)F (stereo not given)		inactive
CC(=O)Oc1ccccc1C(=O)O		inactive
CC(C)(N)C(=O)N[C@H](COCc1ccccc1)C(=O)N1CCC2(CC1)CN(S(C)(=O)=O)c1ccccc12		inactive
COc1nc(-c2ccc3c(c2)OCO3)n(-c2ccc(NC(=O)CSc3ccccc3)cc2)n1		inactive
NC(=O)c1cnccn1		inactive
COc1ccc(CC2=NN3C([C@@H](CCc4ccccc4)[C@@H](C)O)=NC(C)C3C(=O)N2)cc1OC (stereo not given in full)	-1.15% (inactive)	
Nc1ccc(S(=O)(=O)Nc2ccnn2-c2ccccc2)cc1		inactive
CCCCNc1cc(C(=O)O)cc(S(N)(=O)=O)c1Oc1ccccc1		inactive
Cc1cc([C@@H](C)Nc2ccccc2C(=O)O)c2nc(N3CCOCC3)cc(=O)n2c1	-7.33% [at 114 µM] (inactive)	
C[C@H](NC(=O)Cc1cc(F)cc(F)c1)C(=O)N[C@@H]1C(=O)N(C)c2ccccc2-c2ccccc21		inactive
CCC(C)N(C)C(=O)c1cc2ccccc2c(-c2ccccc2Cl)n1 (stereo not given)	-2.03% (inactive)	
CCOC(=O)C1=C[C@]2(CC)CCCN3CCc4c(n1c1ccccc41)[C@@H]32		inactive
CCn1c(-c2nonc2N)nc2c(C#CC(C)(C)O)ncc(OC[C@H]3CCCNC3)c21	-1.31% (inactive)	
Cc1cccc(-c2nn(C(=S)Nc3ccccc3)cc2-c2ccnc3ccccc23)n1	-4.56% (inactive)	
COc1cc(Oc2ccnc3cc(OC)c(OC)cc23)ccc1NC(=O)NC(C)c1nccs1 (stereo not given)		inactive
CCCC(CCC)C(=O)O		inactive
Cc1c(CCOc2ccc(C(=O)O)cc2)c2cc(Cl)ccc2n1C(c1ccccc1)c1ccccc1	-2.23% (inactive)	
NC(=O)C1CCCc2c1[nH]c1ccc(Cl)cc21 (stereo not given)	-0.14% (inactive)	
